# About 460 (31%) of roughly 1,500 compounds were called active. About 1% were inconclusive and are not listed. Only a sample is shown. Measured potencies and affinities stand elsewhere. A number with no mark means an inactive call.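 The calls were made as follows: active = curve reaches 40% activation over neutral controls at an AC40 no higher than the top valid tested concentration; inconclusive = no clear call, values can overlap the other calls; inactive = signal moving opposite to the expected increase, and the rest.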
# Assay: GLuc-reported insulin release enhancers, glucose-stimulated beta cells – cell-based, INS-1E, Gaussia luciferase, luminescence, cherry-pick, set 2, dose response (AID 977607);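 also: 0% = median of the plate neutral control wells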
# Conditions: INS-1E GLuc insulin secretion reporter, 2-3 h, hits give high values; at 35 µM, 100% = signal doubled over neutral wells unless noted
row,Compound,max activation
1,N#Cc1c(-c2ccco2)cc(C2CC2)nc1N,25.6%
2,Cc1cc(C)n2ncc(-c3cccc(Br)c3)c2n1,"-17% [at 0.0016 µM, 100% = signal doubled over neutral wells]"
3,CC1CCc2nc(N)c(C#N)c(-c3ccncc3)c2C1 (centres undefined),21.5%
4,O=c1cc(-c2cccc(Br)c2)nc(-c2ccccc2F)o1,"-17.1% [at 11 µM, 100% = signal doubled over neutral wells]"
5,Cc1ccc(C(=O)n2nc(-c3cccnc3)nc2N)cc1,23.7%
6,Cc1nc(N)c(C#N)c(-c2cccnc2)c1-c1ccccc1,"45.7% [at 11 µM, 100% = signal doubled over neutral wells]"
7,Cc1cccc(C)c1OCCCn1ccnc1,"41% [at 0.046 µM, 100% = signal doubled over neutral wells]"
8,O=C(CC1SC2=NCCN2C1=O)Nc1ccc(Br)cc1 (centres undefined),"-22.5% [at 0.42 µM, 100% = signal doubled over neutral wells]"
9,Cc1ccc(NC(=O)CN(C(=O)N2CCN(C)CC2)S(=O)(=O)c2ccc(C)cc2)cc1,"-21.9% [at 1.2 µM, 100% = signal doubled over neutral wells]"
10,Cc1cc(S(=O)(=O)Nc2nc(CN3CCOCC3)nc3sc4c(c23)CCC4)ccc1F,"-12.9% [at 0.135 µM, 100% = signal doubled over neutral wells]"
11,C=CCc1ccccc1Oc1cc(OC)nc(N)n1,"-22% [at 1.2 µM, 100% = signal doubled over neutral wells]"
12,COc1ccc(CCNC(=O)C(=O)c2c(C)n(C)c3ccccc23)cc1OC,"-13.8% [at 1.2 µM, 100% = signal doubled over neutral wells]"
13,CCC(C)c1ccccc1OCCn1ccnc1 (centres undefined),"16.6% [at 0.005 µM, 100% = signal doubled over neutral wells]"
14,COc1ccc(OCCCCN(C)Cc2ccccc2)cc1,"-18.5% [at 1.2 µM, 100% = signal doubled over neutral wells]"
15,O=C(N/N=C/c1ccc2c(c1)OCO2)c1ccc(Cl)cc1Cl,-37.2%
16,CCC(=O)Nc1sc(Cc2ccc3c(c2)OCO3)c(C)c1C(N)=O,"-24.2% [at 0.0016 µM, 100% = signal doubled over neutral wells]"
17,O=C(Nc1ccc(F)cc1)c1cccnc1Oc1ccccc1,21.8%
18,CC(C)CCN1CC(O)=C(c2nc(-c3ccc(Cl)cc3)cs2)C1=N,"-11.3% [at 0.005 µM, 100% = signal doubled over neutral wells]"
19,CCCn1c(C)cc(C)c(C#N)c1=O,"-11.7% [at 1.2 µM, 100% = signal doubled over neutral wells]"
20,O=C(O)CC(CC(=O)Nc1ccc(C(=O)O)cc1)c1ccccc1 (centres undefined),"11.8% [at 3.8 µM, 100% = signal doubled over neutral wells]"

row,Compound,max activation
1,CCNc1nc(Oc2ccc(C#N)cc2)cc(C(F)(F)F)n1,"-19% [at 0.135 µM, 100% = signal doubled over neutral wells]"
2,O=S(=O)(NCc1ccccc1)c1ccc(-n2cccn2)cc1,"32% [at 0.135 µM, 100% = signal doubled over neutral wells]"
3,Cc1ccc2c(c1)N(C(C)C(=O)NCc1cccs1)C(=O)CO2 (centres undefined),"15.9% [at 0.42 µM, 100% = signal doubled over neutral wells]"
4,CN1CCCC1CCNC1C2CC3CC(C2)CC1C3 (centres undefined),"-20.8% [at 0.135 µM, 100% = signal doubled over neutral wells]"
5,Cc1ccc(-n2nc3c(c2NC(=O)C2CC2)CS(=O)(=O)C3)cc1,"-19.6% [at 0.005 µM, 100% = signal doubled over neutral wells]"
6,CC(C)CN(C(=O)C1CCCCC1)C1CCS(=O)(=O)C1 (centres undefined),"-14.6% [at 3.8 µM, 100% = signal doubled over neutral wells]"
7,CC1CCC(NC(=O)C2COc3ccccc3O2)CC1 (centres undefined),"-17.3% [at 0.135 µM, 100% = signal doubled over neutral wells]"
8,O=C(O)C1Cc2c([nH]c3ccccc23)C(c2ccc3c(c2)OCO3)N1 (centres undefined),"27.5% [at 0.015 µM, 100% = signal doubled over neutral wells]"
9,CC(=O)N1CCN(c2nc(-c3cccs3)nc3ccccc23)CC1,"40.4% [at 11 µM, 100% = signal doubled over neutral wells]"
10,Cc1nn(-c2ccccc2)c2nc(C(F)F)cc(C(F)F)c12,13.6%
11,COc1ccc(-c2cnc(N)nc2-c2ccc(OC)cc2)cc1,"20.9% [at 11 µM, 100% = signal doubled over neutral wells]"
12,Cc1cccn2cc(CCNS(=O)(=O)c3cccs3)nc12,"-22.2% [at 0.42 µM, 100% = signal doubled over neutral wells]"
13,Cc1cc(OCC(O)CNC(C)c2ccccc2)ccc1C(C)C (centres undefined),327%
14,COc1ccccc1C(C)NS(=O)(=O)c1ccc(Cl)nc1 (centres undefined),"15.6% [at 3.8 µM, 100% = signal doubled over neutral wells]"
15,Cc1cn(CC(C)C)c(=O)n(-c2ccccc2)c1=O,12.2%
16,Cc1cccc2nc(-c3ccco3)c(Nc3ccccc3)n12,-25.5%
17,COc1ccc(-c2[nH]c3ccccc3c2SCCN)cc1,-28.1%
18,COc1ccc(N2CC(C(=O)N3CCc4ccccc43)CC2=O)cc1 (centres undefined),"-12.5% [at 0.0016 µM, 100% = signal doubled over neutral wells]"
19,O=c1c(C(c2ccccc2)c2c(O)sc3ccccc3c2=O)c(O)sc2ccccc12,19.2%

# From PubChem BioAssay AID977607 (Broad Institute, 2014)
